Data taken from ChEMBL document CHEMBL3988442, “University of Dundee, Small-Polar-MMV Screening Library” (2021).
For some assays here: Results with a measured potency or affinity are listed apart.

How the values were obtained:
Design in all cases: scale not given: direction of the effect not stated beside the values
[1] = target: Protein translocase subunit SecA (Escherichia coli (strain K12)) (UniProt P10408); assay: Assay to Identify E. coli SecA ATPase Inhibitors; format: functional; conditions: 30 µM
Protein translocase subunit SecA (Escherichia coli (strain K12)), sequence (P10408 whole entry): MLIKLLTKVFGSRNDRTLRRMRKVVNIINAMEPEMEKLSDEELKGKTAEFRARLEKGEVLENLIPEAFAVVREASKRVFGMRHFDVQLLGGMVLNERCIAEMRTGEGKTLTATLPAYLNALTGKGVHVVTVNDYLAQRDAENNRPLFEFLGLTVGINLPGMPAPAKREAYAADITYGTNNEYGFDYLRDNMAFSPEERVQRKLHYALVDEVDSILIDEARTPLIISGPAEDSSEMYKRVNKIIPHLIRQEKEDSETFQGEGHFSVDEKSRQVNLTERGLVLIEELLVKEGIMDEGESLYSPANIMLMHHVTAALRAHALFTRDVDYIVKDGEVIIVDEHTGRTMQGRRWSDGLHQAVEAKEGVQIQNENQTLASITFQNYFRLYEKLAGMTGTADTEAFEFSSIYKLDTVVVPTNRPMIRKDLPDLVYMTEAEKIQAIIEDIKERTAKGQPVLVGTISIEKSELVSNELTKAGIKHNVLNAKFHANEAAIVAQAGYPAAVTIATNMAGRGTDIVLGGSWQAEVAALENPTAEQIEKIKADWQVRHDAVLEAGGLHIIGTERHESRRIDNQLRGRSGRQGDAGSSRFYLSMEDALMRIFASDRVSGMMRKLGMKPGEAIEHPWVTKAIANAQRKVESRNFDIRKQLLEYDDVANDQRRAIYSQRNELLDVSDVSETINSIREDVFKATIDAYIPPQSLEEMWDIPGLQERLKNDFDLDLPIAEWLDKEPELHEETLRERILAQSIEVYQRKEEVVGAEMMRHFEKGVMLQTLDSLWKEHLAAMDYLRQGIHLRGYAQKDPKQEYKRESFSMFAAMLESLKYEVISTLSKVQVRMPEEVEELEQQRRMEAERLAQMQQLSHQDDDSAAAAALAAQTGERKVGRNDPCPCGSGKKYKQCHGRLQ

[2] = target: T1, Ubiquitin-activating enzyme e1, putative (Leishmania donovani (strain BPK282A1)) (UniProt E9BSI1); assay: Leishmania donovani Ubiquitin Activating Enzyme (LdE1); format: functional; conditions: 30 µM
T1 sequence (whole entry): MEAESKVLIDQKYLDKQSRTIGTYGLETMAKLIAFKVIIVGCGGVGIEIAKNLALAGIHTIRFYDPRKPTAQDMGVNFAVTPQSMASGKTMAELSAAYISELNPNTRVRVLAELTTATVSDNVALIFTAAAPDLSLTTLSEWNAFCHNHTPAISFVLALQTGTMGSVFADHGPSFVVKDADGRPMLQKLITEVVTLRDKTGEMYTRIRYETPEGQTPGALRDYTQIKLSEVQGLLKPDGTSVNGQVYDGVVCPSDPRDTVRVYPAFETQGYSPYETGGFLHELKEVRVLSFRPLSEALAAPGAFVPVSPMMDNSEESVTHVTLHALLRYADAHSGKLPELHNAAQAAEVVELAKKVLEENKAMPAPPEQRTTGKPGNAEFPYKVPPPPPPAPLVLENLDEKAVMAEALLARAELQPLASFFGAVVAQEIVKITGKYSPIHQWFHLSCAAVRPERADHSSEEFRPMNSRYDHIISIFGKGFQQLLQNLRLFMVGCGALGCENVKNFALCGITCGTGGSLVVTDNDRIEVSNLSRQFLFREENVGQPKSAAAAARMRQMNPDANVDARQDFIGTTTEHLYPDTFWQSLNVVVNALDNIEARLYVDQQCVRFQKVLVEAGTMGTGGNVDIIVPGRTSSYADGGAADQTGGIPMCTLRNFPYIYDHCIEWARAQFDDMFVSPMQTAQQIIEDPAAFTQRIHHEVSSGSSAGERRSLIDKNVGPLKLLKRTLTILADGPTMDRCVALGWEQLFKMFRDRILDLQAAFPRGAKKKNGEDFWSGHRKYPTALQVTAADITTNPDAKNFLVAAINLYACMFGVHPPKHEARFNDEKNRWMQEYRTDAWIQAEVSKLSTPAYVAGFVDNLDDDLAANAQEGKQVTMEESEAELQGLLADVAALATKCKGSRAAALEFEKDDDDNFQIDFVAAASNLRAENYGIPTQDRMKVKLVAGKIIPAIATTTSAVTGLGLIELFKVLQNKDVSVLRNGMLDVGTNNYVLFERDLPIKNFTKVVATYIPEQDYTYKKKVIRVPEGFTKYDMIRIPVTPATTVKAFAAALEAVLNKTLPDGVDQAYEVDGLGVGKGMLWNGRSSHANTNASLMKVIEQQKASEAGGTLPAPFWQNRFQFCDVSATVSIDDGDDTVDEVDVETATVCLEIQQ

[3] = target: Sialic acid-binding Ig-like lectin 9 (Homo sapiens) (UniProt Q9Y336); assay: Hs-Siglec9 ALPHAscreen SOP 20170721; conditions: 10 µM
Sialic acid-binding Ig-like lectin 9 (Homo sapiens), sequence (Q9Y336 whole entry): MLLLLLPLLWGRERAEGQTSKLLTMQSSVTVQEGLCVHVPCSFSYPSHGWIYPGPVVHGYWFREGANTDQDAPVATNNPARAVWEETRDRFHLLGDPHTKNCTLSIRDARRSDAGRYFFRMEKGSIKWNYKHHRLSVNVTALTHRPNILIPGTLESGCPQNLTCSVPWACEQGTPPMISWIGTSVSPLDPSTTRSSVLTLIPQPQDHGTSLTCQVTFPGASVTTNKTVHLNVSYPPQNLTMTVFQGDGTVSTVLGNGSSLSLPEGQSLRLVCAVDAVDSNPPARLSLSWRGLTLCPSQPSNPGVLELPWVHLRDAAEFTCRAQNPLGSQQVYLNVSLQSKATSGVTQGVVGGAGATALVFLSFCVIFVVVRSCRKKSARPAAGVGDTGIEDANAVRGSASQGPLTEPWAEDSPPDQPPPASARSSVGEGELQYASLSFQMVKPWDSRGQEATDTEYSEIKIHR

Trypanosoma cruzi = assay: Trypanosoma cruzi phosphomannomutase and mannose-1-phosphate guanylyltransferase assay; format: functional; conditions: 10 µM
[4] = target: T2, Arginase-2, mitochondrial (Homo sapiens) (UniProt P78540); assay: in vitro enzyme assay to detect the production of urea directly proportional to the activity of Arginase II; format: functional; conditions: 33.3 µM; further: in the data most compounds retested in dose-response had high values
T2 sequence (whole entry): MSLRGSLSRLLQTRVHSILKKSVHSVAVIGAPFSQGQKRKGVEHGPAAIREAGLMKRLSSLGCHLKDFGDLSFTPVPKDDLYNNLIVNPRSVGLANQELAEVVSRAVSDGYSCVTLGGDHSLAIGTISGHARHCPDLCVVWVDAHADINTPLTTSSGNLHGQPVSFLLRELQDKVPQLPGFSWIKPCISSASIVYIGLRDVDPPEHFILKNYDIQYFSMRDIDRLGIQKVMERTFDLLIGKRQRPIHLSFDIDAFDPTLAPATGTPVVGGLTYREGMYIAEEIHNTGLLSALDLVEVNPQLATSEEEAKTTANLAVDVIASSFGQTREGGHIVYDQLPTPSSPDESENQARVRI

[5] = target: T3, Proteasome subunit beta (Trypanosoma cruzi) (UniProt O96673); assay: Trypanosoma cruzi proteasome chymotrypsin-like activity (TcProtChymo) assay.; further: in the data most compounds retested in dose-response had high values; format: functional; conditions: 9.37 µM
T3 sequence (whole entry): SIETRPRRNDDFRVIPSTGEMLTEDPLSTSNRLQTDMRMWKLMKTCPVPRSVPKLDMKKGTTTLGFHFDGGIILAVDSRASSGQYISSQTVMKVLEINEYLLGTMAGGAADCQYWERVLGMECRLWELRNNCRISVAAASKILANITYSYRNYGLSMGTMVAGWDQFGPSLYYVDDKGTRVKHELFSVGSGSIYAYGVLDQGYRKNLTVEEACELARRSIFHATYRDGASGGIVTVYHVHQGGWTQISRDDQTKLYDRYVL

Homo sapiens = species on record: Homo sapiens; assay: To identify inhibition of the IFN signalling (Jak-Stat) pathway via expression of an eGFP reporter gene under the control of an IFN-stimulated response element (ISRE) containing MxA promoter.; format: functional; conditions: 30 µM
[6] = target: T4, Tyrosyl-tRNA synthetase, putative (Trypanosoma cruzi (strain CL Brener)) (UniProt Q4DSP6); assay: Trypanosoma cruzi tyrosyl tRNA synthetase (TcYRS) _High Tyrosine SOP; format: functional; conditions: 30 µM; further: in the data most compounds retested in dose-response had high values
T4 sequence (whole entry): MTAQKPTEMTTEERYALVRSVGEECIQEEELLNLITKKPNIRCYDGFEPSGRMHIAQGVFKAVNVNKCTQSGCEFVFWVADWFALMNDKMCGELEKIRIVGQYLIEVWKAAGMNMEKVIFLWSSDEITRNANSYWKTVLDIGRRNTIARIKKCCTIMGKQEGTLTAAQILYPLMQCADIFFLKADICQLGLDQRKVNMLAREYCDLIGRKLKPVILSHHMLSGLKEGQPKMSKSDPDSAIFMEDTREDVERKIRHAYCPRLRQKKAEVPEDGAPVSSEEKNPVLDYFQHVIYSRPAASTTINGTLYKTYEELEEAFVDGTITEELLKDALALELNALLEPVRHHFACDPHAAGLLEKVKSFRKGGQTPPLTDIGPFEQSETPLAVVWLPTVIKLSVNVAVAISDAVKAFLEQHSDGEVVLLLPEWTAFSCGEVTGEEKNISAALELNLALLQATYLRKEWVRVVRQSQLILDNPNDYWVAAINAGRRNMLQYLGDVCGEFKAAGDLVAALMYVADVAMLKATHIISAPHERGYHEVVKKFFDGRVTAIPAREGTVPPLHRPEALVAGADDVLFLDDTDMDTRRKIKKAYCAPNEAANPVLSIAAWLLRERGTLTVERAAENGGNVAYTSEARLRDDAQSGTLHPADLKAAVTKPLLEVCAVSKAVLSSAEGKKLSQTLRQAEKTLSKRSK

[7] = target: T4, Tyrosyl-tRNA synthetase, putative (Trypanosoma cruzi (strain CL Brener)); assay: Trypanosoma cruzi tyrosyl tRNA synthetase (TcYRS) SOP; format: functional; conditions: 30 µM
[8] = target: Chromo domain-containing protein 1 (Saccharomyces cerevisiae (strain ATCC 204508 / S288c) (Baker's yeast)) (UniProt P32657); assay: ScCHD-1 Enzyme Inhibition Assay; format: functional; conditions: 30 µM; further: in the data most compounds retested in dose-response had high values
Chromo domain-containing protein 1 (Saccharomyces cerevisiae (strain ATCC 204508 / S288c) (Baker's yeast)), sequence (P32657 whole entry, the tested form may be a part): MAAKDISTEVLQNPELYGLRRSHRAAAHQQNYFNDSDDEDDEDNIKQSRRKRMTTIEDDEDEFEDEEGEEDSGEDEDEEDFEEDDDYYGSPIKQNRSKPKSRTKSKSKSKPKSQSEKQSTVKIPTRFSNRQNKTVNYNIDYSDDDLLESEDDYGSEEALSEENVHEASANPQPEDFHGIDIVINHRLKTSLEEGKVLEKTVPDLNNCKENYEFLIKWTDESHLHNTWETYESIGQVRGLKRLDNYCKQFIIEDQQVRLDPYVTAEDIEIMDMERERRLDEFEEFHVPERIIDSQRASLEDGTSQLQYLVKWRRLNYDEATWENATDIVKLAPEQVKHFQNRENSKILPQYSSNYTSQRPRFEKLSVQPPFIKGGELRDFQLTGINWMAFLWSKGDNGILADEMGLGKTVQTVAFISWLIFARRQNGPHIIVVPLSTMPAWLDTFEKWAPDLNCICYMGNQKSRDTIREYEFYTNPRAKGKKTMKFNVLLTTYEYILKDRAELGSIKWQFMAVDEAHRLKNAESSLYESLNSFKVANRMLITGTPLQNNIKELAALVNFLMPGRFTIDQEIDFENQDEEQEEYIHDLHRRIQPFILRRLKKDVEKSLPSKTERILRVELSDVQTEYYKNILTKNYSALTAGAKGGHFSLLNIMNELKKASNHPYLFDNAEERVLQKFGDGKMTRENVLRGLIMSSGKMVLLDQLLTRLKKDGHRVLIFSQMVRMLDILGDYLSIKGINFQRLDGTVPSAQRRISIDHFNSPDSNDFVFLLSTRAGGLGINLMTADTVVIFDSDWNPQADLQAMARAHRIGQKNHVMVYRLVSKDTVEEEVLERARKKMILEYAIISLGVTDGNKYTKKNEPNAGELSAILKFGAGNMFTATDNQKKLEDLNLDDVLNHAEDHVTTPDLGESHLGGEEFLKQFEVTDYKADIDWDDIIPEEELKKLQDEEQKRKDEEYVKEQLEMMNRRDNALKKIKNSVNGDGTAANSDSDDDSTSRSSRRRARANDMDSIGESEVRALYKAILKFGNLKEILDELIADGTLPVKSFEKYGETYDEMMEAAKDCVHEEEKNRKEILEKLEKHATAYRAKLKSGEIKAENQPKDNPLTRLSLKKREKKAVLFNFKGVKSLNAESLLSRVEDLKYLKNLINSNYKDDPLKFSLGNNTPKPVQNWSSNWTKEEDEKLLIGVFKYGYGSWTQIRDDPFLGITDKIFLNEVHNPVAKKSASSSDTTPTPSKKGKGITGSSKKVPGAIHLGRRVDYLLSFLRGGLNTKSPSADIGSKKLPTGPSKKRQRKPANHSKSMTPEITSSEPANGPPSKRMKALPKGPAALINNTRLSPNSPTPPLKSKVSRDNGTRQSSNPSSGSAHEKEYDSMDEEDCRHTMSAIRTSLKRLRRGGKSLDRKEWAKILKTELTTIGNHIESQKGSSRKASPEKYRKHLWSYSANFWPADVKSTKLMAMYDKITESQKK

Structure (SMILES)	Percent Effect [1] [%]	Percent Effect [2] [%]	Percent Effect [3] [%]	Percent Effect (Trypanosoma cruzi) [%]	Percent Effect [4] [%]	Percent Effect [5] [%]	Percent Effect (Homo sapiens) [%]	Percent Effect [6] [%]	Percent Effect [7] [%]	Percent Effect [8] [%]
COC[C@@H]1CC[C@H]2[C@H](CCN2S(=O)(=O)c2ccc(OC)cc2)O1	-2.3	-1.3	2.46	-0.876	-1.62	6.09	-19.4	-1.58	5.13	1.57
COC(=O)C1CCN(C(=O)c2ccc(N(C)S(C)(=O)=O)c(C)c2)CC1	-3.72	-2.7	-4.09	-31.3	-1.75	13.7	-11.3	2.66	2.44	3.29
O=C(CCN1CCCN(c2nccs2)CC1)Nc1ccccc1	-2.89	10.7	-7.96	-4.82	-5.76	13.2	17.4	-0.526	-5.13	-12
CC(=O)N1CCC2(CCN(C(=O)c3ccc(Cl)c(C(F)(F)F)c3)CC2)C1	-7.31	6.49	5.74	0.292	-0.405	7.5	-12.1	6.84	7.69	3.63
CN1CC(c2ccccc2)CC12CCN(C(=O)c1ccc(F)cc1)CC2 (stereo not given)	-9.69	0	9.54	-2.04	2.45	6.34	16.1	0.532	2.44	-1.53
CCOCC1CN(Cc2cnn(C)c2)Cc2ncn(CC3CC3)c21 (stereo not given)	-6.63	-1.3	9.29	-1.66	-3.64	2.21	10.9	1.58	-5.13	0.231
CN(C)CCN1CCCC12CCN(C(=O)c1cccn1C)CC2	-4.21	-1.3	2.81	2.04	-2.02	0.618	-20.1	-0.526	-2.56	4.29
c1ncn(CC2CCCN2Cc2cn3ccsc3n2)n1 (stereo not given)	-3.52	5.13	-17.1	7.61	-1.23	-4.86	-3.77	2.39	6.02	1.9
CN1[C@H](CN2CCCC2)C[C@@H]2CN(C(=O)Cc3cccs3)CC[C@@H]21	-2.98	16.9	-1.33	-3.56	0	5.75	2.07	7.73	2.5	-11.2
O=C(NCc1ccccc1-n1cccn1)N1CCN2CCCCC2C1 (stereo not given)	-4.48	0	9.91	0.803	2.22	1.78	-2.71	2.63	10.3	-8
CC(C)CCC(=O)NC(C)c1nnc2n1CCCCC2 (stereo not given)	-1.02	10.4	4.23	2.42	-0.205	6.84	-5.87	2.94	7.06	-9.02
COc1ccc(S(N)(=O)=O)cc1C(=O)N(C)Cc1cc(C)on1	1.97	20.5	-20.8	1.41	-2.87	16	15.7	1.44	18.1	-7.04
O=C(Cn1cccnc1=O)NCCc1ccc2c(c1)OCCO2	-2.08	16	-6.16	-5.22	1.77	18.9	9.16	1.58	7.69	-8.6
Cc1cccc(C(=O)N2C[C@@H](OCc3cccnc3)[C@H]3OCCC[C@@H]32)n1	-3.43	11.7	-6.23	4.77	-4.45	21.6	5.3	8.95	7.69	112
